# Measurements taken from PMC11062922 (Nature Chemical Biology, 2023).
# Read-outs that look alike come from different tables or passages of the source.
# Tests used:
# Conditions in all cases: read-out: apparent Kd, n = 1
# NUAK2 = test system: NUAK2
# PAK6 = test system: PAK6
# RET = test system: RET
# [1] = compound concentrations:100 nM and 1000 nM (sheet 'Lestaurtinib' of Supplementary Table 1),run:Lestaurtinib_03252_R1,Plate:MR032
# [2] = compound concentrations:100 nM and 1000 nM (sheet 'Lestaurtinib' of Supplementary Table 1),run:Lestaurtinib_03260_R2,Plate:MR033
# [3] = compound concentrations:100 nM and 1000 nM (sheet 'Lestaurtinib' of Supplementary Table 1),run:Lestaurtinib_02339_R2,Plate:MR001
# [4] = compound concentrations:100 nM and 1000 nM (sheet 'Lestaurtinib' of Supplementary Table 1),run:Lestaurtinib_02364_R3,Plate:MR002
# [5] = compound concentrations:100 nM and 1000 nM (sheet 'Lestaurtinib' of Supplementary Table 1),run:Lestaurtinib_02367_R3,Plate:MR003
# [6] = compound concentrations:100 nM and 1000 nM (sheet 'Lestaurtinib' of Supplementary Table 1),run:Lestaurtinib_02381_R3,Plate:MR004
# [7] = compound concentrations:100 nM and 1000 nM (sheet 'Lestaurtinib' of Supplementary Table 1),run:Lestaurtinib_02422_R3,Plate:MR006
# [8] = compound concentrations:100 nM and 1000 nM (sheet 'Lestaurtinib' of Supplementary Table 1),run:Lestaurtinib_02437_R1,Plate:MR007
substance,measurement,setting,value
Lestaurtinib,potency estimated from few doses,"NUAK2; compound concentrations:100 nM and 1000 nM (sheet 'Lestaurtinib' of Supplementary Table 1),run:Lestaurtinib_03172_R1,Plate:MR031",98.7 nM
same,potency estimated from few doses,NUAK2; [1],45.5 nM
same,potency estimated from few doses,"NUAK2; compound concentrations:100 nM and 1000 nM (sheet 'Lestaurtinib' of Supplementary Table 1),run:Lestaurtinib_03252_R2,Plate:MR032",831 nM
same,potency estimated from few doses,NUAK2; [2],387 nM
same,potency estimated from few doses,PAK6; [3],151 nM
same,potency estimated from few doses,"PAK6; compound concentrations:100 nM and 1000 nM (sheet 'Lestaurtinib' of Supplementary Table 1),run:Lestaurtinib_02364_R2,Plate:MR002",137 nM
same,potency estimated from few doses,PAK6; [4],91000 nM
same,potency estimated from few doses,PAK6; [5],89.2 nM
same,potency estimated from few doses,"PAK6; compound concentrations:100 nM and 1000 nM (sheet 'Lestaurtinib' of Supplementary Table 1),run:Lestaurtinib_02381_R1,Plate:MR004",771 nM
same,potency estimated from few doses,PAK6; [6],136 nM
same,potency estimated from few doses,"PAK6; compound concentrations:100 nM and 1000 nM (sheet 'Lestaurtinib' of Supplementary Table 1),run:Lestaurtinib_02407_R1,Plate:MR005",1800 nM
same,potency estimated from few doses,"PAK6; compound concentrations:100 nM and 1000 nM (sheet 'Lestaurtinib' of Supplementary Table 1),run:Lestaurtinib_02407_R2,Plate:MR005",521 nM
same,potency estimated from few doses,"PAK6; compound concentrations:100 nM and 1000 nM (sheet 'Lestaurtinib' of Supplementary Table 1),run:Lestaurtinib_02407_R3,Plate:MR005",1490 nM
same,potency estimated from few doses,PAK6; [7],1350 nM
same,potency estimated from few doses,PAK6; [8],42.8 nM
same,potency estimated from few doses,"PAK6; compound concentrations:100 nM and 1000 nM (sheet 'Lestaurtinib' of Supplementary Table 1),run:Lestaurtinib_02437_R2,Plate:MR007",638 nM
same,potency estimated from few doses,"PAK6; compound concentrations:100 nM and 1000 nM (sheet 'Lestaurtinib' of Supplementary Table 1),run:Lestaurtinib_02437_R3,Plate:MR007",165 nM
same,potency estimated from few doses,"PAK6; compound concentrations:100 nM and 1000 nM (sheet 'Lestaurtinib' of Supplementary Table 1),run:Lestaurtinib_02438_R2,Plate:MR008",113 nM
same,potency estimated from few doses,"PAK6; compound concentrations:100 nM and 1000 nM (sheet 'Lestaurtinib' of Supplementary Table 1),run:Lestaurtinib_02443_R1,Plate:MR009",830 nM
same,potency estimated from few doses,"PAK6; compound concentrations:100 nM and 1000 nM (sheet 'Lestaurtinib' of Supplementary Table 1),run:Lestaurtinib_02443_R2,Plate:MR009",1300 nM
same,potency estimated from few doses,"PAK6; compound concentrations:100 nM and 1000 nM (sheet 'Lestaurtinib' of Supplementary Table 1),run:Lestaurtinib_02443_R3,Plate:MR009",169 nM
same,potency estimated from few doses,"PAK6; compound concentrations:100 nM and 1000 nM (sheet 'Lestaurtinib' of Supplementary Table 1),run:Lestaurtinib_02473_R3,Plate:MR010",121 nM
same,potency estimated from few doses,"PAK6; compound concentrations:100 nM and 1000 nM (sheet 'Lestaurtinib' of Supplementary Table 1),run:Lestaurtinib_02482_R2,Plate:MR011",852 nM
same,potency estimated from few doses,"PAK6; compound concentrations:100 nM and 1000 nM (sheet 'Lestaurtinib' of Supplementary Table 1),run:Lestaurtinib_02482_R3,Plate:MR011",797 nM
same,potency estimated from few doses,"PAK6; compound concentrations:100 nM and 1000 nM (sheet 'Lestaurtinib' of Supplementary Table 1),run:Lestaurtinib_02487_R1,Plate:MR012",1690 nM
same,potency estimated from few doses,"PAK6; compound concentrations:100 nM and 1000 nM (sheet 'Lestaurtinib' of Supplementary Table 1),run:Lestaurtinib_02487_R3,Plate:MR012",100 nM
same,potency estimated from few doses,"PAK6; compound concentrations:100 nM and 1000 nM (sheet 'Lestaurtinib' of Supplementary Table 1),run:Lestaurtinib_02496_R2,Plate:MR013",1370 nM
same,potency estimated from few doses,"PAK6; compound concentrations:100 nM and 1000 nM (sheet 'Lestaurtinib' of Supplementary Table 1),run:Lestaurtinib_02496_R3,Plate:MR013",1590 nM
same,potency estimated from few doses,"PAK6; compound concentrations:100 nM and 1000 nM (sheet 'Lestaurtinib' of Supplementary Table 1),run:Lestaurtinib_02566_R1,Plate:MR014",49.6 nM
same,potency estimated from few doses,"PAK6; compound concentrations:100 nM and 1000 nM (sheet 'Lestaurtinib' of Supplementary Table 1),run:Lestaurtinib_02566_R3,Plate:MR014",35.1 nM
same,potency estimated from few doses,"PAK6; compound concentrations:100 nM and 1000 nM (sheet 'Lestaurtinib' of Supplementary Table 1),run:Lestaurtinib_02572_R3,Plate:MR015",1350 nM
same,potency estimated from few doses,"PAK6; compound concentrations:100 nM and 1000 nM (sheet 'Lestaurtinib' of Supplementary Table 1),run:Lestaurtinib_02577_R1,Plate:MR016",1350 nM
same,potency estimated from few doses,"PAK6; compound concentrations:100 nM and 1000 nM (sheet 'Lestaurtinib' of Supplementary Table 1),run:Lestaurtinib_02584_R1,Plate:MR017",953 nM
same,potency estimated from few doses,"PAK6; compound concentrations:100 nM and 1000 nM (sheet 'Lestaurtinib' of Supplementary Table 1),run:Lestaurtinib_02584_R3,Plate:MR017",896 nM
same,potency estimated from few doses,"PAK6; compound concentrations:100 nM and 1000 nM (sheet 'Lestaurtinib' of Supplementary Table 1),run:Lestaurtinib_02601_R2,Plate:MR018",846 nM
same,potency estimated from few doses,"PAK6; compound concentrations:100 nM and 1000 nM (sheet 'Lestaurtinib' of Supplementary Table 1),run:Lestaurtinib_02601_R3,Plate:MR018",974 nM
same,potency estimated from few doses,"PAK6; compound concentrations:100 nM and 1000 nM (sheet 'Lestaurtinib' of Supplementary Table 1),run:Lestaurtinib_02606_R1,Plate:MR019",1440 nM
same,potency estimated from few doses,"PAK6; compound concentrations:100 nM and 1000 nM (sheet 'Lestaurtinib' of Supplementary Table 1),run:Lestaurtinib_02606_R2,Plate:MR019",722 nM
same,potency estimated from few doses,"PAK6; compound concentrations:100 nM and 1000 nM (sheet 'Lestaurtinib' of Supplementary Table 1),run:Lestaurtinib_02624_R1,Plate:MR020",730 nM
same,potency estimated from few doses,"PAK6; compound concentrations:100 nM and 1000 nM (sheet 'Lestaurtinib' of Supplementary Table 1),run:Lestaurtinib_02624_R2,Plate:MR020",686 nM
same,potency estimated from few doses,"PAK6; compound concentrations:100 nM and 1000 nM (sheet 'Lestaurtinib' of Supplementary Table 1),run:Lestaurtinib_02624_R3,Plate:MR020",783 nM
same,potency estimated from few doses,"PAK6; compound concentrations:100 nM and 1000 nM (sheet 'Lestaurtinib' of Supplementary Table 1),run:Lestaurtinib_02748_R1,Plate:MR024",896 nM
same,potency estimated from few doses,"PAK6; compound concentrations:100 nM and 1000 nM (sheet 'Lestaurtinib' of Supplementary Table 1),run:Lestaurtinib_02752_R1,Plate:MR025",793 nM
same,potency estimated from few doses,"PAK6; compound concentrations:100 nM and 1000 nM (sheet 'Lestaurtinib' of Supplementary Table 1),run:Lestaurtinib_02752_R2,Plate:MR025",782 nM
same,potency estimated from few doses,"PAK6; compound concentrations:100 nM and 1000 nM (sheet 'Lestaurtinib' of Supplementary Table 1),run:Lestaurtinib_02752_R3,Plate:MR025",799 nM
same,potency estimated from few doses,"PAK6; compound concentrations:100 nM and 1000 nM (sheet 'Lestaurtinib' of Supplementary Table 1),run:Lestaurtinib_02765_R2,Plate:MR026",766 nM
same,potency estimated from few doses,"PAK6; compound concentrations:100 nM and 1000 nM (sheet 'Lestaurtinib' of Supplementary Table 1),run:Lestaurtinib_02766_R1,Plate:MR027",519 nM
same,potency estimated from few doses,"PAK6; compound concentrations:100 nM and 1000 nM (sheet 'Lestaurtinib' of Supplementary Table 1),run:Lestaurtinib_02766_R2,Plate:MR027",66 nM
same,potency estimated from few doses,"PAK6; compound concentrations:100 nM and 1000 nM (sheet 'Lestaurtinib' of Supplementary Table 1),run:Lestaurtinib_02766_R3,Plate:MR027",696 nM
same,potency estimated from few doses,"PAK6; compound concentrations:100 nM and 1000 nM (sheet 'Lestaurtinib' of Supplementary Table 1),run:Lestaurtinib_02768_R1,Plate:MR028",996 nM
same,potency estimated from few doses,"PAK6; compound concentrations:100 nM and 1000 nM (sheet 'Lestaurtinib' of Supplementary Table 1),run:Lestaurtinib_02795_R1,Plate:MR022",648 nM
same,potency estimated from few doses,"PAK6; compound concentrations:100 nM and 1000 nM (sheet 'Lestaurtinib' of Supplementary Table 1),run:Lestaurtinib_02795_R2,Plate:MR022",528 nM
same,potency estimated from few doses,"PAK6; compound concentrations:100 nM and 1000 nM (sheet 'Lestaurtinib' of Supplementary Table 1),run:Lestaurtinib_02795_R3,Plate:MR022",1440 nM
same,potency estimated from few doses,"PAK6; compound concentrations:100 nM and 1000 nM (sheet 'Lestaurtinib' of Supplementary Table 1),run:Lestaurtinib_02802_R1,Plate:MR029",604 nM
same,potency estimated from few doses,"PAK6; compound concentrations:100 nM and 1000 nM (sheet 'Lestaurtinib' of Supplementary Table 1),run:Lestaurtinib_02802_R3,Plate:MR029",85.9 nM
same,potency estimated from few doses,"PAK6; compound concentrations:100 nM and 1000 nM (sheet 'Lestaurtinib' of Supplementary Table 1),run:Lestaurtinib_02896_R1,Plate:MR030",541 nM
same,potency estimated from few doses,"PAK6; compound concentrations:100 nM and 1000 nM (sheet 'Lestaurtinib' of Supplementary Table 1),run:Lestaurtinib_02896_R2,Plate:MR030",1310 nM
same,potency estimated from few doses,"PAK6; compound concentrations:100 nM and 1000 nM (sheet 'Lestaurtinib' of Supplementary Table 1),run:Lestaurtinib_02896_R3,Plate:MR030",785 nM
same,potency estimated from few doses,"PAK6; compound concentrations:100 nM and 1000 nM (sheet 'Lestaurtinib' of Supplementary Table 1),run:Lestaurtinib_03172_R2,Plate:MR031",581 nM
same,potency estimated from few doses,PAK6; [1],825 nM
same,potency estimated from few doses,"PAK6; compound concentrations:100 nM and 1000 nM (sheet 'Lestaurtinib' of Supplementary Table 1),run:Lestaurtinib_03260_R1,Plate:MR033",744 nM
same,potency estimated from few doses,PAK6; [2],805 nM
same,potency estimated from few doses,RET; [3],240 nM
same,potency estimated from few doses,RET; [4],273 nM
same,potency estimated from few doses,"RET; compound concentrations:100 nM and 1000 nM (sheet 'Lestaurtinib' of Supplementary Table 1),run:Lestaurtinib_02367_R1,Plate:MR003",274 nM
same,potency estimated from few doses,"RET; compound concentrations:100 nM and 1000 nM (sheet 'Lestaurtinib' of Supplementary Table 1),run:Lestaurtinib_02367_R2,Plate:MR003",260 nM
same,potency estimated from few doses,RET; [5],265 nM
same,potency estimated from few doses,"RET; compound concentrations:100 nM and 1000 nM (sheet 'Lestaurtinib' of Supplementary Table 1),run:Lestaurtinib_02381_R2,Plate:MR004",218 nM
same,potency estimated from few doses,RET; [6],113 nM
same,potency estimated from few doses,"RET; compound concentrations:100 nM and 1000 nM (sheet 'Lestaurtinib' of Supplementary Table 1),run:Lestaurtinib_02422_R1,Plate:MR006",162 nM
same,potency estimated from few doses,RET; [7],269 nM
same,potency estimated from few doses,RET; [8],142 nM
